Screens deposited in PubChem by National Center for Advancing Translational Sciences (NCATS).
nsP2pro primary = CHIKV nsP2 protease inhibition, primary qHTS. Potency, µM (series often up to 24.9 µM), for the others: at the top dose activity change, negative = inhibition, hits mostly inhibitors. Q8JUX6. 1.1% of 31,000 active. FRET peptide cleavage, nsP2pro, fluorescence 1 h; note: nearly all actives have a fitted effect of over 60% in size
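Enzyme 150 nM, substrate 2.5 uM (both final); Tris-HCl 10 mM pH 8.0 + 0.01% Tween 20; cpd up to 25 uM, 7 pts; 15 min preinc., 1 h RT; fluorescence ex 525/em 598.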
CHIKV nsP2 cell = cell-based CHIKV nsP2 protease inhibition, secondary; shares compounds with nsP2pro primary; cell-based CHIKV nsP2 protease reporter assay; Potency, µM (highest dose often 51.1 µM), inactives show at the top dose activity change, negative = inhibition, actives largely listed as inhibitors; 10% of 450 active; AID 1964100; note: nearly all actives have a fitted effect of over 70% in size
CHIKV NSP2 FL = selectivity test for CHIKV nsP2 protease inhibitors: full-length NSP2 | shares compounds with nsP2pro primary | Full-length CHIKV NSP2 protease enzymatic counterscreen | Potency, µM (titrated, usually from 50.7 µM), without a hit: at the highest dose activity change, negative = inhibition, hits mostly inhibitors | 39% of 410 active | AID 1964101; note: nearly all actives have a fitted effect of over 65% in size
Furin counter = inhibits human furin in a CHIKV nsP2 protease selectivity counterscreen; shares compounds with nsP2pro primary; Recombinant human furin enzymatic counterscreen, fluorogenic substrate; Potency, µM (titrated, usually from 50.6 µM), without a hit: at the top dose activity change, negative = inhibition, actives largely listed as inhibitors; 6% of 410 active
Target sequence (P09958 whole entry, looked up): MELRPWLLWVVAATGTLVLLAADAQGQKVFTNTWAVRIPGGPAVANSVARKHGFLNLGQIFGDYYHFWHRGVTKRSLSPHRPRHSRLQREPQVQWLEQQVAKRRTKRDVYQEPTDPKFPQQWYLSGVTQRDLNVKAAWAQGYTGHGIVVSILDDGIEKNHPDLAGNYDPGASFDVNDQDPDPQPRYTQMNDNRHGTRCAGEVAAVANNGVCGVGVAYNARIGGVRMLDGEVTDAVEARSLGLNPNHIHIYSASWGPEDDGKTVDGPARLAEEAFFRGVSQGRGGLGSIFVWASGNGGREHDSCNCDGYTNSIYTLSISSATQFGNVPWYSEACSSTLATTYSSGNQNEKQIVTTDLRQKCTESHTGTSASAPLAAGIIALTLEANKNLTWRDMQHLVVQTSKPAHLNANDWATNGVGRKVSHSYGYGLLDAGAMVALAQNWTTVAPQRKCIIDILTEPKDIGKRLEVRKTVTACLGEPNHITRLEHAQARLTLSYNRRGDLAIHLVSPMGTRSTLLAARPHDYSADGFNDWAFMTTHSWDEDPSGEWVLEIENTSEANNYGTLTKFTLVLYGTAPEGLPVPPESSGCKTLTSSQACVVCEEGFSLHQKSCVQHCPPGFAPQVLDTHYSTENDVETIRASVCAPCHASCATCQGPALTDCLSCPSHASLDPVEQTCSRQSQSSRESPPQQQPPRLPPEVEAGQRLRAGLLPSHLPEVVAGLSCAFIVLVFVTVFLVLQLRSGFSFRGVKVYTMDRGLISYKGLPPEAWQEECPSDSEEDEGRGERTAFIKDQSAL
NS23 peptide cs = blocks CHIKV nsP2 protease cleavage of endogenous NS2/3 peptide. shares compounds with nsP2pro primary. Purified CHIKV nsP2 protease, endogenous NS2/3 peptide cleavage. Potency, µM (top dose mostly 51 µM), for the others: at the top dose activity change, negative = inhibition, hits mostly inhibitors. 34% of 410 active; note: nearly all actives have a fitted effect of over 55% in size
Papain counter = selectivity counter-screen for CHIKV nsP2 protease inhibitors: papain; shares compounds with nsP2pro primary; purified papain protease activity, enzymatic inhibition; Potency, µM (series often up to 51 µM), without a hit: at the highest dose activity change, negative = inhibition, actives largely listed as inhibitors; 5% of 410 active; AID 1964104
nsP2pro confirm = confirmation of CHIKV nsP2 protease inhibitors; shares compounds with nsP2pro primary; CHIKV nsP2 protease enzymatic activity, qHTS; Potency, µM (series often up to 25.5 µM), for the others: top-dose activity change, negative = inhibition, actives largely listed as inhibitors; 43% of 410 active; note: nearly all actives have a fitted effect of over 75% in size
HCV NS3 counter = inhibits HCV NS3/4A protease in an nsP2pro selectivity counterscreen; shares compounds with nsP2pro primary; HCV NS3/4A protease biochemical counterscreen; Potency, µM (top dose mostly 50.9 µM), usual class: inhibitors; 20% of 410 active; AID 1964106; note: nearly all actives have a fitted effect of over 55% in size
* hit, by the source's call; i = inactive; ? = inconclusive; [ ] = another dose, or the depositor's remark. Only a selection was taken, and hits are over-represented in it overall. Calls come from the whole dose curve. % is set by controls: 0 for no effect and ±100 for the full control effect; potency is the fitted concentration of half-maximal effect.

SMILES | nsP2pro primary | others
O=C(Nc1ccc(-c2nc3ccccc3[nH]2)cc1)c1ccc2ncccc2c1 | 0%
CC(C)(C)NCC(O)COc1ccccc1C#N (configuration not stated) | -2%
CC12CCC3c4ccc(O)cc4CCC3C1CC(OC1OC(C(=O)O)C(O)C(O)C1O)C2O (configuration not stated) | 21%
C=C[C@]1(C)C[C@H](O)[C@H]2C(=C)C(=O)O[C@@H]2[C@H]1C(=C)CO | ? | CHIKV nsP2 cell=?;CHIKV NSP2 FL=?;Furin counter=-4%;NS23 peptide cs=-23%;Papain counter=-10%;nsP2pro confirm=?;HCV NS3 counter=i
COc1ccc(-c2nc3ccccc3s2)cc1 | i
CCCCCCCCCCCCCCCCCCCC(=O)O | ? | CHIKV nsP2 cell=-23%;CHIKV NSP2 FL=4.1µM*;Furin counter=-5%;NS23 peptide cs=-19%;Papain counter=21µM*;nsP2pro confirm=2.8µM*;HCV NS3 counter=i
CC(=O)OC[C@]12C[C@H](O)C(C)=C[C@H]1O[C@@H]1[C@H](O)[C@@H](O)[C@@]2(C)[C@]12CO2 | -2%
Cn1nnnc1Sc1ncnc2scc(-c3cccc(N)c3)c12 | 1.8µM* | CHIKV nsP2 cell=21µM*;CHIKV NSP2 FL=-10%;Furin counter=-4%;NS23 peptide cs=-14%;Papain counter=-6%;nsP2pro confirm=18%;HCV NS3 counter=i
Cc1ccc(-c2cn(CC3CCCN(c4cc(C)nc(N)n4)C3)nn2)cc1 (configuration not stated) | -16%
CN(Cc1ccccc1)Cc1cc(C[C@@H]2C[C@H](NC(=O)C3CC3)C2(C)C)no1 | -15%[39.2 µM]
CCOc1ccc(CCNC(=O)c2ccccn2)cc1OCC | 0%
COCCNC(=O)Nc1ccc2nc(-c3cccs3)c(-c3cccs3)nc2c1 | ? | CHIKV nsP2 cell=-4%;CHIKV NSP2 FL=34%;Furin counter=-10%;NS23 peptide cs=-10%;Papain counter=49%;nsP2pro confirm=8%;HCV NS3 counter=i
COc1ccccc1NC(=O)C1=C(C)Nc2nc(SCc3ccccc3Cl)nn2C1c1ccncc1 (configuration not stated) | -19%
COc1ccc(-c2nc(-c3ccccc3)c(NCc3ccccc3)o2)cc1 | 7%[5.1 µM]
Cc1ccc(-c2cc(C(=O)N(C)c3ccccc3)c3ccccc3n2)cc1C | -1%
O=[N+]([O-])c1cc(Cl)ccc1S(=O)(=O)N1CCN(Cc2ccccc2)CC1 | -7%
COc1ccc2c(c1)[nH]c1c(C)nccc12 | -7%
COc1ccc(C(O[C@@H]2O[C@H](CO)[C@@H](O)[C@H](O)[C@H]2O)C(CO)Oc2ccc(/C=C/CO)cc2OC)cc1O (some centres not stated) | 53%[10 µM]
COc1ccc(CNS(=O)(=O)c2cc(-c3[nH]ncc3C(=O)N3CCCC3)oc2C)cc1 | 7.1µM* | CHIKV nsP2 cell=6%;CHIKV NSP2 FL=?;Furin counter=-7%;NS23 peptide cs=-4%;Papain counter=-6%;nsP2pro confirm=-8%;HCV NS3 counter=?
COc1cccc(C(=O)CCN[C@@H](C)[C@H](O)c2ccccc2)c1 | 1.6µM* | CHIKV nsP2 cell=54%;CHIKV NSP2 FL=5.8µM*;Furin counter=-4%;NS23 peptide cs=10µM*;Papain counter=-3%;nsP2pro confirm=1.3µM*;HCV NS3 counter=i
O=C(Nc1ccc(Oc2ccccc2)cc1)N[C@H]1CO[C@H]2[C@@H]1OC[C@@H]2n1nnnc1Oc1ccc(-n2cncn2)cc1 | i
CCC1CCCCN1C(=O)c1nn(-c2ccc(OC)cc2)c(=O)c2c1c1ccccc1n2C (configuration not stated) | -15%
S=P(c1ccccc1)(c1ccccc1)c1c[n+](C/C=C/c2ccccc2)c2ccccn12 | -28%
CC(=O)NCc1nnc2n1C(C(=O)NC1CCCCCC1)CC2 (configuration not stated) | -22%[39.2 µM]
Oc1ccc(CCNCCCCCCNCCc2ccccc2)cc1O | -13%
SMILES | nsP2pro primary | others
CC(C)/C=C1\NC(=O)C(C(C)C)n2c1nc1c(c2=O)C=CC=CO1 (configuration not stated) | -22%
O=S(=O)(Nc1cccn2nc(C3CC3)nc12)c1cccnc1 | ? | CHIKV nsP2 cell=-16%
Cc1ccc(C(=O)Nc2noc3ccccc23)cc1 | -4%
COC(=O)c1c(NC(=O)/C(C#N)=C/c2ccccc2)sc2c1C(C(=O)OC)CC2 (configuration not stated) | 0%
Cc1cc(C)nc(NC(=S)N2CCN(c3ncnc4ccccc34)CC2)c1 | -5%
COc1ccc(-c2ccc3ncc(Nc4ccncc4)n3n2)cn1 | i
CN1CCc2cc3c(cc2C1C1OC(=O)c2c1ccc1c2OCO1)OCO3 (configuration not stated) | -11%
COc1cc(C2Oc3c(OC)cc(CCCO)cc3C2CO)ccc1O (configuration not stated) | 81%
Cc1cc(Nc2ccccc2C(=O)O)ccc1Cl | 3.5µM* | CHIKV nsP2 cell=-5%;CHIKV NSP2 FL=13µM*;Furin counter=-10%;NS23 peptide cs=?;Papain counter=?;nsP2pro confirm=2µM*;HCV NS3 counter=i
CC(=O)N1CCN(c2ccc(C(=O)N3CCN(Cc4ccccc4)CC3)nn2)C(=O)C1 | 3.5µM* | CHIKV nsP2 cell=20%;CHIKV NSP2 FL=7.3µM*;Furin counter=-13%;NS23 peptide cs=15µM*;Papain counter=-4%;nsP2pro confirm=8µM*;HCV NS3 counter=5.2µM*
CCCCc1ccc(NS(=O)(=O)c2ccc(F)cc2)cc1 | -9%
CNc1nc2c(s1)C(c1cccc(F)c1)CC(=O)N2 (configuration not stated) | 3.2µM* | CHIKV nsP2 cell=44%;CHIKV NSP2 FL=?;Furin counter=8%;NS23 peptide cs=10µM*;Papain counter=55%;nsP2pro confirm=5.7µM*;HCV NS3 counter=i
CC(C)(O)CNc1ncc(-c2ccnc(Nc3ccnc(Cl)c3)n2)c(CC2CC2)n1 | 11%
CCCCCC1CC1CC1CC1CCCCCCCC(=O)O (configuration not stated) | 54%[10 µM]
Cc1ccccc1OC1=NS(=O)(=O)c2ccccc21 | i
CCOC(=O)c1ccc2nc(C)cc(Nc3cccc(C(=O)O)c3)c2c1 | 0%
Cc1ccccc1-c1nccc2c(=O)cc(C3=CCOCC3)oc12 | -18%[39.2 µM]
CC(NC(=O)[C@H](Cc1ccccc1)NC(=O)OCc1ccccc1)C(=O)CF (some centres not stated) | -28%
CC(=O)OC1(C)CC(O)C2(O)C=COC(OC3OC(CO)C(O)C(O)C3O)C12 (configuration not stated) | -2%[10 µM]
C[n+]1c2cc(N)ccc2cc2ccc(N)cc21 (tested in a mixture with another compound) | ? | CHIKV nsP2 cell=?;CHIKV NSP2 FL=-4%;Furin counter=?;NS23 peptide cs=?;Papain counter=?;nsP2pro confirm=47%;HCV NS3 counter=i
